# Data taken from the supplement of paper PMC10849652.
# The full data set covers some 7,900 targets. This sample favours those with a hit. About 0.6% of all pairs of compound and target were hits. Values without a mark were called inactive.
# Compound: COc1cc(Nc2ncc3c(n2)-c2ccc(Cl)cc2C(c2c(F)cccc2OC)=NC3)ccc1C(=O)O [alisertib]
# Experiment: log2 fold change, soluble protein after heating vs DMSO (PISA); higher = thermal stabilisation; K562 cells, 10 uM, 30 min; active = over 0.2 and 3.5 SD of the protein, either way, in both replicates (recomputed)
# Outline: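 K562 cells at 2×10^6 cells/mL were treated with 10 μM compound for 30 min. Aliquots were heated for 3 min across 48°C-58°C, pooled, and extracted in PBS with 0.5% NP-40 at 4°C; soluble protein was the supernatant after 21,000xg for 90 min. Soluble protein was quantified by TMTpro 16plex LC-MS/MS with channel sums equalised, and reported as log2 fold change in thermal stability against DMSO controls, with values from duplicates.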
# UniProt Q9BY66, sequence (Q9BY66 whole entry, looked up): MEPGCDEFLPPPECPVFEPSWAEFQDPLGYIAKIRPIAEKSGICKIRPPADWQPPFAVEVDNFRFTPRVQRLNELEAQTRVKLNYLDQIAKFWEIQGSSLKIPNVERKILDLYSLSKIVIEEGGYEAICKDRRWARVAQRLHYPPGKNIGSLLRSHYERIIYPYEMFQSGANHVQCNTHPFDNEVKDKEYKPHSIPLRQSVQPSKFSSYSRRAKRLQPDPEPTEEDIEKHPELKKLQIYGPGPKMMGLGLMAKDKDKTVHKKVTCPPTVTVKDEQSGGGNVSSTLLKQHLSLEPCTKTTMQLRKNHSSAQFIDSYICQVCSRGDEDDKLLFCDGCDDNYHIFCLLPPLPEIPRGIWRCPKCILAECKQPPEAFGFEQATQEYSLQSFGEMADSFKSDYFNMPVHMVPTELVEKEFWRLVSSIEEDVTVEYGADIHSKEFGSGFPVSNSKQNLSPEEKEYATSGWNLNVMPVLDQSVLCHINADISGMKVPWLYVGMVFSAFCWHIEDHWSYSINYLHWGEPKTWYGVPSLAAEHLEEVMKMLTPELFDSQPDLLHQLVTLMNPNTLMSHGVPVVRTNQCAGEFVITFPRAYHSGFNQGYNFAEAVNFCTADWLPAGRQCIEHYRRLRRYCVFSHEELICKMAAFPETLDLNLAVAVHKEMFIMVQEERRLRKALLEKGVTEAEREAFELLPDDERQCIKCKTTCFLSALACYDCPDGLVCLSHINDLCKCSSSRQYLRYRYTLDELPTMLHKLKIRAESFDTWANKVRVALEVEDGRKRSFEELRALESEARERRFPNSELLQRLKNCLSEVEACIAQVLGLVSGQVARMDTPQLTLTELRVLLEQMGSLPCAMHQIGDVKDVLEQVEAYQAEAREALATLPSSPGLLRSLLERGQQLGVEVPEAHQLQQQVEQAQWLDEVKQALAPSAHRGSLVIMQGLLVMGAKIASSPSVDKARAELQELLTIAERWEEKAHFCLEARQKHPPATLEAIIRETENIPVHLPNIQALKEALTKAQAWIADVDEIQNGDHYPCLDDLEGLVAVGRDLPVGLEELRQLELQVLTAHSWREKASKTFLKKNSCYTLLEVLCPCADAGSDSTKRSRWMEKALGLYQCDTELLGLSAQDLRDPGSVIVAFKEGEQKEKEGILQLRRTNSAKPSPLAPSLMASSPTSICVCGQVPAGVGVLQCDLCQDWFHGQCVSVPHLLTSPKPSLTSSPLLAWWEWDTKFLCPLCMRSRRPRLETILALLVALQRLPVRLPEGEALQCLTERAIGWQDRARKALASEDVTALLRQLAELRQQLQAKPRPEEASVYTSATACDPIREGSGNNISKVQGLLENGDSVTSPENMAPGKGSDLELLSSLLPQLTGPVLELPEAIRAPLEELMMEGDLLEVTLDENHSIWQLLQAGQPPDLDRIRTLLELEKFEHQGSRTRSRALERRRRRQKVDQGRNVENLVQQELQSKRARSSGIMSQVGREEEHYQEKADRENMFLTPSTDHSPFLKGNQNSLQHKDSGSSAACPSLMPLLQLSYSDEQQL
# UniProt Q9H0B6, sequence (Q9H0B6 whole entry, looked up): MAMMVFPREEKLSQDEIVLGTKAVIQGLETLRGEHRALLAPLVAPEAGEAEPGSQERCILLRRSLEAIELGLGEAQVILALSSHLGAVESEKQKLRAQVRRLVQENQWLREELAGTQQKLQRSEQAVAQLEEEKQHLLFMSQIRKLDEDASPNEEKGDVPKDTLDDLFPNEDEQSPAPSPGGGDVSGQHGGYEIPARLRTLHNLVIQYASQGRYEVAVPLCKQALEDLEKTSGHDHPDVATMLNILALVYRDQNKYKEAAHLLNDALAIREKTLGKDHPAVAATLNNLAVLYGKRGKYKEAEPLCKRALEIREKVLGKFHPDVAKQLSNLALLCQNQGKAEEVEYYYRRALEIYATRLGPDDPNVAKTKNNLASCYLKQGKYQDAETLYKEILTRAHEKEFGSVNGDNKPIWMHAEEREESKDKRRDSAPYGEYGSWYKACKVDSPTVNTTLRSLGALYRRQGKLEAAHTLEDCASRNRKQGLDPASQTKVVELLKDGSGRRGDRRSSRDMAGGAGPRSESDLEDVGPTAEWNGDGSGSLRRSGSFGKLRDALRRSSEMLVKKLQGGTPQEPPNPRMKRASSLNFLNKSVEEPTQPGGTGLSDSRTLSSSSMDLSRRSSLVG
# UniProt Q7Z4S6, sequence (Q7Z4S6 whole entry, looked up): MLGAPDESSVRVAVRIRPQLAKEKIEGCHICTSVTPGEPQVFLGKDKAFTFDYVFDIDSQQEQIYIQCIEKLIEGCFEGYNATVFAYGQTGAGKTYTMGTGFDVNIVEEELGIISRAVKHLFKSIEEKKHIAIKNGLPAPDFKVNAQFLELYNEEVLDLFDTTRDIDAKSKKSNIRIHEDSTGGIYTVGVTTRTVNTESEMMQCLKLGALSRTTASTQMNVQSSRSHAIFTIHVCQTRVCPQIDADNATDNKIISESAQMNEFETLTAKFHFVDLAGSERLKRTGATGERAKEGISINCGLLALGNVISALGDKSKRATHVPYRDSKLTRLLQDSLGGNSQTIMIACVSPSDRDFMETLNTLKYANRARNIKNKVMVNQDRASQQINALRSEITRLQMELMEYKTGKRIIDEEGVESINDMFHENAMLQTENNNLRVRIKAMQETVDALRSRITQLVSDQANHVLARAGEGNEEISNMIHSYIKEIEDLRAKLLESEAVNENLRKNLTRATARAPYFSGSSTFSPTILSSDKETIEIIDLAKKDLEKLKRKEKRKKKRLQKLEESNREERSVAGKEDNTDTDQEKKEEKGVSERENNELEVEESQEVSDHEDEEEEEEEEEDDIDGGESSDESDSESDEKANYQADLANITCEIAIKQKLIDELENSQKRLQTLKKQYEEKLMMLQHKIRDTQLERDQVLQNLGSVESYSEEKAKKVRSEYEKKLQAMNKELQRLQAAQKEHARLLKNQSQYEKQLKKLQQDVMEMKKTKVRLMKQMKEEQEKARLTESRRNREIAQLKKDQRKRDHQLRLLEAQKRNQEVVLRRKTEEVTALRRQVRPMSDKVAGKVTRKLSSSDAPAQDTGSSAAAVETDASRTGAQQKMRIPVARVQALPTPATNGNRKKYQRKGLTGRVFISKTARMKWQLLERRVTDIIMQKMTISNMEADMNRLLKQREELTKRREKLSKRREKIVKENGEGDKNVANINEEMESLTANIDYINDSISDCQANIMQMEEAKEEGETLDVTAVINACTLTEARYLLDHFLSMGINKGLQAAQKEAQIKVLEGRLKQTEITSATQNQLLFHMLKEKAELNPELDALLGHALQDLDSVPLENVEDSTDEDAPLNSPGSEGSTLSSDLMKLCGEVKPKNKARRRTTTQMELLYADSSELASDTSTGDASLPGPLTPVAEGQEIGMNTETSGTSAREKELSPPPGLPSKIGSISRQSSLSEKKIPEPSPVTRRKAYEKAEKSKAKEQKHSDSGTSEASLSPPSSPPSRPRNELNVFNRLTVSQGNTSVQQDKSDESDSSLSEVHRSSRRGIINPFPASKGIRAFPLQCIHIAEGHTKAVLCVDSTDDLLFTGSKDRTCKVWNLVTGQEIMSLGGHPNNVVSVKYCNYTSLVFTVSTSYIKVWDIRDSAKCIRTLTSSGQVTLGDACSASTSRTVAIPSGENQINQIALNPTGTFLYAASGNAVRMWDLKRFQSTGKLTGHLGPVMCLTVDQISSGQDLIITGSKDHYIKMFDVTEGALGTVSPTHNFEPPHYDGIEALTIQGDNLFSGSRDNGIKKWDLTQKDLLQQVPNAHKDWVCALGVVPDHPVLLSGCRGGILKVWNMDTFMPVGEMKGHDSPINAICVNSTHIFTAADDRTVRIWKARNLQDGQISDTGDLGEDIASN
# UniProt Q68DH5, sequence (Q68DH5 whole entry, looked up): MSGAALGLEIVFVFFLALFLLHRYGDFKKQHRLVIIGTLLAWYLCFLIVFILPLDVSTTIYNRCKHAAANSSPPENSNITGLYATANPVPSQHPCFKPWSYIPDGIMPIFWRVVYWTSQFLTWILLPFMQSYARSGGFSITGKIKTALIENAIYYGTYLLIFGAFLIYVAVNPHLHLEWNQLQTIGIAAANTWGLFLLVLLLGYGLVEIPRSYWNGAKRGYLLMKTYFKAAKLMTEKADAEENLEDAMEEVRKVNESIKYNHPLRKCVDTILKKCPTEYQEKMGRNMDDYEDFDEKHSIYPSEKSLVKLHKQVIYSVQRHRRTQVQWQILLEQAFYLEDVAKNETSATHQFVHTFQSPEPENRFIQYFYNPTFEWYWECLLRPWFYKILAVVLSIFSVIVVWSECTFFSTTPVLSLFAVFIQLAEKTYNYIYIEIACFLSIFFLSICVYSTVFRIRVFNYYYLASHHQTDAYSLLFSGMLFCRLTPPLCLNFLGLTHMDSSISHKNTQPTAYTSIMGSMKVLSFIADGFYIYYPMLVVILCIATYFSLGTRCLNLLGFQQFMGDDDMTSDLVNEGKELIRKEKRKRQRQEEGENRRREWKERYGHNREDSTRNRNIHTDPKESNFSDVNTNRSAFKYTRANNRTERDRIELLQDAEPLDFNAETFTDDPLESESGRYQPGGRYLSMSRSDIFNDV
# UniProt Q9H6V9, sequence (Q9H6V9 whole entry, looked up): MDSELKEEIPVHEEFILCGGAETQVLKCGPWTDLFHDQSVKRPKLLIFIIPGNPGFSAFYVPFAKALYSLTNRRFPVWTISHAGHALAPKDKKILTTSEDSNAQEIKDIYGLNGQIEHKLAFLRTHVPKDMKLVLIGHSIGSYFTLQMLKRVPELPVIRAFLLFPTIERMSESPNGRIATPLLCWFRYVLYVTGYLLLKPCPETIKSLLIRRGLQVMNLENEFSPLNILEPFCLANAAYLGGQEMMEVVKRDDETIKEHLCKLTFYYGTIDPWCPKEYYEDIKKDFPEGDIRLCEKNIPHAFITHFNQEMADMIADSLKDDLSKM
# UniProt Q8WV07, sequence (Q8WV07 whole entry, looked up): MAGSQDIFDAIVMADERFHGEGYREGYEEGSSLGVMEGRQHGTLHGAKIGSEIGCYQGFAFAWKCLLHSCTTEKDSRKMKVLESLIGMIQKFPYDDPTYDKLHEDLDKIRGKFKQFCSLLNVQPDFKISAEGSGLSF
row,Target,log2 fold change
1,LTV1 (UniProt Q96GA3),-0.06
2,LMNB1 (UniProt P20700),-0.075
3,LNPK (UniProt Q9C0E8),-0.034
4,LDAH isoform 2 (UniProt Q9H6V9),-0.041
5,IL27RA (UniProt Q6UWB1),-0.29
6,KIF2C (UniProt Q99661),-0.008
7,LAMP2 (UniProt P13473),-0.006
8,LMNB2 (UniProt Q03252),0.004
9,MAP1LC3B2 (UniProt A6NCE7),-0.004
10,METAP1D (UniProt Q6UB28),-0.085
11,LIMD1 (UniProt Q9UGP4),-0.059
12,MED17 (UniProt Q9NVC6),-0.08
13,KIF3A (UniProt Q9Y496),-0.027
14,IKZF1 (UniProt Q13422),-0.019
15,KSR1 (UniProt Q8IVT5),0.123
16,MAIP1 (UniProt Q8WWC4),-0.047
17,LPGAT1 (UniProt Q92604),0.032
18,LTO1 (UniProt Q8WV07),0.118
19,LARP4 isoform 4 (UniProt Q71RC2),-0.045
20,IMMP1L (UniProt Q96LU5),-0.252 (active)

row,Target,log2 fold change
1,LRBA (UniProt P50851),-0.017
2,LMBRD2 (UniProt Q68DH5),-0.035
3,MAP2K2 (UniProt P36507),-0.103
4,ITM2B (UniProt Q9Y287),0.083
5,IPO13 (UniProt O94829),0.021
6,ILRUN (UniProt Q9H6K1),-0.03
7,IRF2BPL (UniProt Q9H1B7),0.058
8,LDLR (UniProt P01130),0.073
9,LUC7L3 (UniProt O95232),-0.009
10,MAP2K7 isoform 4 (UniProt O14733),-0.029
11,MDC1 (UniProt Q14676),-0.028
12,MAP2K1 (UniProt Q02750),-0.048
13,MARK3 (UniProt P27448),0.05
14,KIF21A isoform 4 (UniProt Q7Z4S6),0.051
15,LEMD3 (UniProt Q9Y2U8),0.073
16,KDM5D isoform 3 (UniProt Q9BY66),-0.044
17,IK (UniProt Q13123),-0.044
18,KLC2 (UniProt Q9H0B6),-0.047
19,INPP5B (UniProt P32019),0.03
